About 900 (25%) of roughly 3,600 compounds were called active. How the calls were made is not given here. A selection follows. Results with a measured potency or affinity are listed apart.

This assay deals with Protein Tat (Human immunodeficiency virus type 1 group M subtype B (isolate HXB2)) (UniProt P04608). The assay can be described thus: inhibitors of Tat binding to TAR RNA, dose response, counter-screen for Vif-APOBEC3G degradation inhibitor project, biochemical, fluorescence polarization, FAM-labeled TAR RNA (AID 1117361). The conditions noted are these: outcome: dose series up to 100 µM unless noted; series mostly up to 100 µM. Background: Counterscreens check selectivity or assay interference.
`Cc1nn(-c2c(Cl)cc(Cl)cc2Cl)c(=O)c2ccccc12`: the result was inactive.
For `CC(Sc1nnnn1-c1ccccc1)C(=O)Nc1ccc(Cl)cn1` (configuration not stated), the call was inactive.
As for `O=C(CN1C(=O)C2CC=CCC2C1=O)OCCN1C(=O)c2ccccc2C1=O` (configuration not stated), the outcome was “inactive [at 50 µM]”.
For the molecule `Cc1ccc(CCNC(=O)C2CCC(=O)N2C2CCCC2)cc1` (configuration not stated), the outcome was inactive.
Consider `Cc1c(NS(=O)(=O)c2cccc(C(=O)NCc3ccncc3)c2)c(=O)n(-c2ccccc2)n1C`, for which the molecule was classed as inactive.
In the case of `O=S(=O)(NCc1ccccc1Cl)c1cnc[nH]1`, the call was inactive.
Next, `CNC(=S)N(Cc1ccc(OC)cc1)C1CC(=O)N(c2ccc(Cl)cc2)C1=O` (configuration not stated): “inactive”; `COc1ccc2cc(C(=O)Nc3ccc(O)cc3)sc(=O)c2c1OC`: “inactive”; `CCCC(=O)NNC(=O)Nc1ccccc1`: “inactive”.
On to `CCN1CCN(Cc2ccc(NC(=O)Nc3ccccc3)cc2)CC1`, for which the molecule was classed as inactive.
For the molecule `O=C(NCC1CCCO1)c1c(O)c2c([nH]c1=O)CCCC2` (configuration not stated), the outcome was inactive.
For `CC[n+]1c(/C=C2\C=C(C)CC(C)(C)C2)sc2ccccc21` the value was “inactive”.
In the case of `CCC(C)NC(=O)CSc1ccc(S(=O)(=O)N2CCN(Cc3ccccc3)CC2)cn1` (configuration not stated), the outcome was inactive.
`Cc1csc(NC(=O)CCSCCc2ccccn2)n1`: the call was inactive.
For `CCOc1ccc(NC(=S)/C(=C(\[O-])c2ccc(C)c([N+](=O)[O-])c2)[n+]2ccccc2)cc1` the value was “inactive”; for `C=C(C)COc1ccc2c(C)c(C)c(=O)oc2c1OCC(=C)C`, “inactive”; for `COc1ccc(NC(=O)CN(C)S(=O)(=O)c2ccc3c(c2)CCC(=O)N3)c(OC)c1`, “inactive”.
With `CCC(Sc1nc2c(c(=O)n1CC)SC(C)C2)C(=O)OC` (configuration not stated), the molecule was classed as inactive.
As to `Cn1c(SCC(=O)N2CCCC2)nc2ccccc2c1=O`, the molecule was classed as inactive.
For `Cc1noc(NS(=O)(=O)c2ccc(NC(=O)CSc3nnc(-c4ccccc4)n3C3CCCCC3)cc2)c1C` the value was “inactive”; for `CC(=O)NCCn1c(SCC(=O)Nc2ccc(C)cc2)nc2ccccc2c1=O`, “inactive”.
On to `Cc1nc(NCc2ccccc2)c2cc[nH]c2n1`, for which the call was inactive.
`Cc1cc(C)n(CC(O)CN2c3ccccc3Sc3ccccc32)n1` (configuration not stated): the call was inactive.
As to `CC1CCCCN1Cc1ccc(N(C)C)cc1` (configuration not stated), the outcome was inactive.
`O=C(Nc1cccc(C(F)(F)F)c1)c1cccnc1NCCc1ccccc1`: the outcome was inactive.
Take `O=C(NN=C1CCCC1)C(=O)Nc1cccc(C(F)(F)F)c1`: the call was inactive.
For `O=C(Nc1ccccc1)c1ccc2nc(-c3ccco3)c(-c3ccco3)nc2c1` the value was “inactive”; for `Cc1ccc(C(=O)Nc2cccnc2)cc1NC(=O)c1ccco1`, “inactive”.
Consider `COC(=O)C1=C(C)Nc2ncnn2C1c1ccc(OC(=O)c2ccccc2)cc1` (configuration not stated), for which the call was inactive.
For `CC(=O)c1ccccc1NC(=O)COC(=O)CN1C(=O)C2CCCCC2C1=O` (configuration not stated), the result was inactive.
As for `COCCn1c(-c2ccc(OC)cc2)nc2ccccc21`, the outcome was inactive.
Consider `N#Cc1cn(CCOc2ccccc2F)c2ccccc12`, for which the molecule was classed as inactive.
Next, `Cc1ccc(C(=O)N2c3ccc(F)cc3CCC2C)o1` (configuration not stated): “inactive”; `CC(Cc1c[nH]c2ccccc12)C(=O)NCc1ccco1` (configuration not stated): “inactive”.
Turning to `COC(=O)COc1ccc(S(=O)(=O)NCc2ccco2)cc1Cl`, the molecule was called inactive.
Next, `CN(C)CCNc1oc(COc2ccc(Cl)cc2)nc1C#N`: “inactive”.
Take `O=C(NNC(=O)c1cc(OCC(F)(F)F)ccc1OCC(F)(F)F)c1cccc(C(F)(F)F)c1`: the call was inactive.
With `Cc1cc(-n2c(C)cc(C(=O)COC(=O)CN=C3NS(=O)(=O)c4ccccc43)c2C)no1`, the molecule was classed as inactive.
`O=C1CCCC2=C1C(c1ccsc1)CC(=O)N2c1ccccc1` (configuration not stated): the outcome was inactive.
As to `COC(=O)C1(C(=O)OC)NOC2C(=O)N(c3ccccc3)C(=O)C21` (configuration not stated), the molecule was called inactive.
For the molecule `O=C(c1cccc(S(=O)(=O)N2CCCC2)c1)N1CCOCC1`, the molecule was called inactive.
As for `COc1ccc(OCCOC(=O)c2cc(S(=O)(=O)N3CCOCC3)c(Cl)cc2Cl)cc1`, the molecule was classed as inactive.
As for `COc1ccc(CN2CCSCC2)cc1C`, the outcome was inactive.
For `CN(CCO)c1cc(Sc2nc3ccccc3s2)c2nonc2c1[N+](=O)[O-]` the value was “inactive”.
Take `CCC(=O)OCCNc1cc(Sc2nc3ccccc3[nH]2)c2nonc2c1[N+](=O)[O-]`: the molecule was called inactive.
Turning to `O=C(O)c1cc(Nc2cc(Cl)c3nonc3c2[N+](=O)[O-])ccc1O`, the call was inactive.
Consider `O=[N+]([O-])c1c(Nc2ccccc2O)cc(Cl)c2nonc12`, for which the molecule was classed as inactive.
With `C=CCSc1nnc(-c2ccc(Cl)cc2Cl)o1`, the result was inactive.
Take `O=C1N=NC2=C1c1c3ccccc3c(O)n1CC2`: the molecule was classed as inactive.
`N#CC1=C(Nc2ccccc2)SC=C(c2ccc(Br)cc2)N=C1N1CCOCC1`: the molecule was classed as inactive.
Turning to `Cc1onc(-c2ccccc2Cl)c1C(=O)N1CCN(c2cccc(Cl)c2)CC1`, the outcome was inactive.
With `COc1ccc(CC(=O)OCn2nnc3ccccc3c2=O)cc1`, the call was inactive.
In the case of `CC(NC(=O)CN(C)Cc1nc2ccccc2c(=O)[nH]1)c1ccccc1` (configuration not stated), the molecule was classed as inactive.
Turning to `Cc1ccc(CNC(=O)C2CCCN(S(=O)(=O)c3cnc[nH]3)C2)cc1` (configuration not stated), the outcome was inactive.
For the molecule `COCCn1c(SCC(=O)N2CCC(C)CC2)nc2ccccc2c1=O`, the molecule was called inactive.
Next, `COc1ccc(/C=N/NC(=O)CNc2n[nH]c(=O)[nH]c2=O)cc1OC`: “inactive”; `O=C(Nc1nc2n(n1)C(c1ccccc1)CC(c1ccc(Cl)cc1)N2)c1ccco1` (configuration not stated): “inactive”; `COc1cccc(-c2nc3cc(C)ccc3o2)c1`: “inactive”.
Take `Cc1nc2nc(-c3ccccc3)cn2nc1C`: the call was inactive.
Turning to `CON(c1nc(N(C)C)nc(N(C)C)n1)S(=O)(=O)c1ccccc1Cl`, the molecule was classed as inactive.
`O=S(=O)(c1ccc(Cl)s1)N1CCN(Cc2ccccc2)CC1`: the outcome was inactive.
Take `O=C(Cn1nc(-c2ccc(Cl)cc2)ccc1=O)NCc1ccc2c(c1)OCO2`: the result was inactive.
For `CC1CCN(Cc2cnc(Cl)s2)CC1` the value was “inactive”; for `CCCCSc1nc2sc3c(c2c(=O)[nH]1)CCC3`, “inactive”; for `CCn1c(SCC(=O)OC)nc2sc3c(c2c1=O)CCC3`, “inactive”.
As to `Cc1nn(C)cc1CNC(=O)C1C2CCC(C2)C1C(=O)O` (configuration not stated), the result was inactive.
Turning to `CCN1C(=O)CS/C1=C(\C#N)S(=O)(=O)c1ccccc1`, the molecule was classed as inactive.
In the case of `Clc1ccc(CSCCc2ccncc2)cc1`, the molecule was classed as inactive.
Next, `COC1=C(Br)C(=O)c2nc(C)ccc2C1=O`: “inactive”; `COC1=C(N)C(=O)c2nc(C)ccc2C1=O`: “inactive”.
For `CCOC(=O)C1(Cc2ccc(OC)cc2)CCN(C(=O)Cc2cccnc2)CC1`, the call was inactive.
In the case of `COC(=O)C(Cc1c[nH]c2ccccc12)NC(=O)C(C)C` (configuration not stated), the molecule was called inactive.
`Cc1ccc(CNC(=O)CCC2CCCN(Cc3cc4ccccc4o3)C2)o1` (configuration not stated): the molecule was called inactive.
Next, `Cc1ccc(CCNC(=O)C2CCCN(S(=O)(=O)c3c(C)noc3/C=C/N(C)C)C2)cc1` (configuration not stated): “inactive”; `Cc1ccc(S(=O)(=O)c2c(N)n(NC(=O)C3CC3)c3nc4ccccc4nc23)cc1`: “inactive”.
Turning to `Cc1ccc(C)c(CN2C(=O)C(C)Oc3ccc(C)cc32)c1` (configuration not stated), the result was inactive.
Next, `CC1(C)Cc2c(c(=S)nc(-c3ccccc3)n2CCCN2CCOCC2)CO1`: “inactive”.
`C=CCN=c1scc(C)n1/N=C/c1ccc(O)c(O)c1`: the molecule was classed as inactive.
For `COc1ccc(Cl)cc1N(CC(=O)Nc1ccc2c(c1)OCO2)S(C)(=O)=O` the value was “inactive”; for `COC(=O)c1cccc(NC(=O)NC2CCCN2S(=O)(=O)c2ccc(Cl)cc2)c1` (configuration not stated), “inactive”; for `CS(=O)(=O)N(C(=O)NC(=O)NC1CCS(=O)(=O)C1)C1CCCCC1` (configuration not stated), “inactive”.
Next, `COc1ccc(C2CC(=O)Nc3cc(C)c(C)cc32)c(OC)c1OC` (configuration not stated): “inactive”.
Next, `CC(C(=O)N1CCOCC1)(c1ccccc1)c1ccccc1`: “inactive”; `CC(=O)c1ccc(Nc2nc(=O)c3cccnc3s2)cc1`: “inactive”.
As for `CN(C)c1ccc(C=c2c3cc([N+](=O)[O-])ccc3n3c2cc(-c2ccccc2)[n+]3C)cc1`, the result was inactive.
`NNC(=S)Nc1ccc(Cl)cc1`: the result was inactive.
As to `CC(=O)c1ccc(N2CCN(C(=O)c3ccc4c(c3)OCO4)CC2)cc1`, the call was inactive.
With `O=C(NCCS(=O)CCNC(=O)C(F)(F)F)C(F)(F)F`, the call was inactive.
With `Cc1onc(-c2ccccc2)c1C(=O)NCC1COc2ccccc2O1` (configuration not stated), the call was inactive.
Consider `CC(=O)Cc1nsc(Nc2ccc3c(c2)OCCO3)n1`, for which the call was inactive.
Turning to `O=C(NN(C(=O)c1ccccc1)c1ccccc1)c1ccccc1`, the call was inactive.
On to `CC(NC(=O)C1C(=O)N(CCO)C2(C)CC1c1ccccc1O2)c1ccccc1` (configuration not stated), for which the result was inactive.
With `CN1OC[C@@H]2CN(C(=O)C(C)(C)C)[C@H](c3cccc(Oc4ccccc4)c3)C[C@@H]21`, the molecule was called inactive.
For the molecule `O=C(c1cc(COc2cccc3cccnc23)on1)N1CCC[C@H]1CO`, the result was inactive.
In the case of `C=CCc1cc(Cl)ccc1OC(=O)Nc1cccc(Cl)c1`, the outcome was inactive.
As for `COc1ccc2[nH]c3c(N4CCC(O)(c5cccc(C(F)(F)F)c5)CC4)ncnc3c2c1`, the molecule was classed as inactive.
Next, `Clc1ccc(CSc2snnc2-c2ccccc2)c(Cl)c1`: “inactive”.
For `Cc1ccc(CSc2nnc(-c3ccco3)o2)cc1` the value was “inactive”.
As to `CCCCN(CCCC)CCCN1CC(=O)N2[C@@H](Cc3c([nH]c4ccccc34)C2(C)C)C1=O`, the call was inactive.
Turning to `CC(C)Cn1c(=O)[nH]c2ccccc21`, the molecule was called inactive.
In the case of `COc1ccc(CCN=C(N)NS(=O)(=O)c2ccc(C)cc2)cc1`, the molecule was called inactive.
In the case of `O=C(NCc1ccco1)c1sc2cccc(F)c2c1Cl`, the outcome was inactive.
For `CCN(CC)C(=O)Cn1cnc2sc(C(=O)Nc3cc(OC)c(OC)c(OC)c3)c(C)c2c1=O` the value was “inactive”.
On to `Cc1cc(NC(=O)CSc2nnc(-c3ccncc3)n2N)ccc1Br`, for which the call was inactive.
For `CCc1ccc(NC(=O)CCNS(=O)(=O)c2cccc3nonc23)cc1`, the result was inactive.
With `CCN(CC)c1ccc(NC(=O)c2ccc(Br)o2)cc1`, the result was inactive.
For `COc1ccc(NC(=O)c2ccc(S(=O)(=O)N3CCOCC3)o2)cc1` the value was “inactive”; for `O=C(O)Cn1c(=O)c2c(c3ccccc31)CCC2`, “inactive”; for `CS(=O)(=O)N1CCN(c2ccccc2NC(=O)CSc2ccc(Cl)cc2)CC1`, “inactive”.
Take `Cn1cccc1Cc1nnc(SCC(N)=O)n1CCc1ccccc1`: the call was inactive.
Next, `CC[C@H](C)[C@H](NC(N)=O)C(=O)NCCc1ccc(OC)cc1`: “inactive”.
With `Cc1c(C)n(CC(O)CN2CCCCCC2)c2ccccc12` (configuration not stated), the outcome was inactive.
